According to PubChem BioAssay AID1007 (NMMLSC, 2008):
Hit rate of the full screen: of about 190,000 compounds, about 80 (0.04%) were called active. Not all results are given here. A number with no mark means an inactive call. No stated cut-off is given here; in the data, active means inhibition above about 40%.

biological target: Bcl-2-like protein 1 (Homo sapiens) (UniProt Q07817); experiment: Bcl-XL/Bim peptide interaction blockers – biochemical, multiplexed, bead flow cytometry, human Bcl-XL, primary screen (AID 1007); details: Bim peptide-Bcl-XL binding, fluorescence, at 10 µM, stronger effect = higher value
Sequence (Q07817 whole entry, looked up): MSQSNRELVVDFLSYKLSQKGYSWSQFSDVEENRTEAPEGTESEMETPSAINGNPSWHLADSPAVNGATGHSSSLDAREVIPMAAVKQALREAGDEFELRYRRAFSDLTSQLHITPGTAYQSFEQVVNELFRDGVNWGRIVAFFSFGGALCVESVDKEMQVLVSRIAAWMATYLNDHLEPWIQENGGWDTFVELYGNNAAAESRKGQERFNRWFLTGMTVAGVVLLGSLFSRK

SMILES	inhibition [%]
OCCn1c(-c2ccccc2)csc1=Nc1ccccc1	-3
COc1ccccc1N1CCN(/N=C\C(Br)=C\c2ccccc2)CC1	-1
Cc1nc2c(C(=O)NCc3cccs3)cnn2c(C)c1Cc1ccc(F)cc1	1
O=C(CN(c1cccc(Cl)c1)S(=O)(=O)c1ccccc1)NN=C1CCCC1	-1
CC(C)C(=O)Nc1c(O)c2ccccc2[nH]c1=O	-4
Cc1cc(C(=O)CCl)c(C)n1CC1COc2ccccc2O1 (stereo not drawn)	0
COc1cccc2c(N/N=C/c3ccco3)cc(C)nc12	0
CCc1ccccc1N1C(=O)C2C3CC(=O)C(c4ccccc43)C2C1=O (stereo not drawn)	-2
Cn1nnnc1-c1cc(Cl)cc(Cl)c1	0
O=C(Oc1ccccc1Cl)c1ccc(N2CCOCC2)c([N+](=O)[O-])c1	3
COc1ccc(Nc2nc(N)nc(CSC(=S)N3CCC(C)CC3)n2)cc1	20
CC1CCN(c2ccc(C(=O)Nc3nnc(C4CC4)s3)cc2[N+](=O)[O-])CC1	-12
NS(=O)(=O)c1cccc(NC(=O)COC(=O)/C=C/c2ccco2)c1	-2
N#CC1=C(N)Oc2[nH]c(=S)[nH]c(=O)c2C12C(=O)Nc1ccccc12 (stereo not drawn)	-1
Nc1[nH][nH]c(=O)c1N=Nc1ccc2c(c1)OCO2	0
Cc1cc[n+](-c2[nH]c(=O)sc2/C=N/NC(=O)c2ccccc2[O-])cc1C	-7
O=C(NCC(O)c1ccc([N+](=O)[O-])cc1)C1CCCCC1 (stereo not drawn)	0
CCCC(C)C(=O)NCc1ccncc1 (stereo not drawn)	0
CCOc1ccc(S(=O)(=O)Nc2nccs2)cc1	-2
CCOC(=O)c1c(C)n(C)c2ccc(OC)c(NS(=O)(=O)CC)c12	-7
COc1cc(C(=O)NCc2ccc3c(c2)cc(C)n3C)cc(OC)c1OC	-2
O=c1[nH]oc(O)c1-c1ncc(C(F)(F)F)cc1Cl	-2
COc1ccc(CC(=O)N[C@@H](CCSC)c2nc3ccccc3[nH]2)cc1	-5
Cc1cccc(NC(=S)NC(=O)c2ccc(Br)o2)c1	0

SMILES	inhibition [%]
Cc1c(-c2cccc(Cl)c2)nc2ccccc2c1C(=O)OCC(=O)N(C)C1CCS(=O)(=O)C1 (stereo not drawn)	0
CCOC(=O)C1=C(C)N=C2c3ccccc3C(=O)C2C1c1ccc(Br)cc1 (stereo not drawn)	-6
Cc1ccc(-c2nn(-c3ccccc3)cc2C(=O)Nc2cccc(S(=O)(=O)N3CCOCC3)c2)cc1	-14
CN(C)c1ccc(C=NCCc2ccc(S(N)(=O)=O)cc2)cc1	-3
COc1ccccc1-n1c(C)nc2cc(C(=O)NCc3ccc4c(c3)OCO4)ccc21	-10
CCOC(=O)c1ccc(N2C(=O)CC(N3CCN(C(=O)c4ccccc4)CC3)C2=O)cc1 (stereo not drawn)	-1
O=[N+]([O-])c1ccc(F)cc1Oc1nc(-c2cccnc2)nc2ccccc12	1
COc1ccc(/C=N/N=C/c2c[nH]c(=O)c(C#N)c2Nc2ccccc2)cc1	11
COc1cc(C2OC(c3cc(OC)c(OC)c(OC)c3)C(C)C2C)cc(OC)c1OC (stereo not drawn)	-1
CN(C)CCCCCN(C)Cc1cc2ccccc2o1	-2
COc1ccc(C(=O)COC(=O)COc2ccc(C)c(C)c2)cc1	-2
Cc1ccc(S(=O)(=O)N(C)c2ccc(OCC(=O)NC3=NCCS3)cc2)cc1	0
CC(=O)NC1C(Oc2ccc(C)cc2)OC2COC(c3ccco3)OC2C1O (stereo not drawn)	-6
Cc1ccc(C(=O)C(=S)N2CCOCC2)cc1	-9
COc1cc(CN2CCNC(=O)C2CC(=O)NCCc2ncccc2C)cc(OC)c1 (stereo not drawn)	-3
C=CCn1c(SCC(=O)CC(=O)OCC)nc2cc(C(=O)N3CCC(C(N)=O)CC3)ccc2c1=O	-5
Cc1ccc(C)c(NC(=O)CCC(=O)N/N=C2/CC(=O)CC(C)(C)C2)c1	0
Cc1cc(C)c[n+](-c2nc3ccccc3nc2[N-]S(=O)(=O)c2cccs2)c1	-3
O=C(Nc1cccc(C(F)(F)F)c1)c1ccc(N2CCNCC2)c([N+](=O)[O-])c1	0
O=C(NCc1cccs1)C1CCN(S(=O)(=O)c2ccc(Cl)cc2)CC1	0
CCN(CC(=O)NC(=O)NCc1ccccc1)Cc1nc2ccccc2c(=O)[nH]1	1
C/C(=N/OC(=O)c1c(-c2c(F)cccc2Cl)noc1C)c1cnccn1	-3
Cc1ccc(-c2nn(-c3cccc(F)c3)cc2CNCCc2ccncc2)o1	-2
O=C(CSc1ccccc1F)NC1CCS(=O)(=O)C1 (stereo not drawn)	0
